Data published in PubChem BioAssay (Tox21).
Several values for one entry are separate records, joined by “and”; a condition that tells them apart may be missing. Identical values can stand only once. Records with an inconclusive call do not appear. Entries that show only a call come without a potency. Activity calls are given as the source filed them. Unless noted, calls follow the shape of the dose curve; as a rule, active = well fitted curve in the direction sought with a large enough effect in the repeat runs; inconclusive = weak or mixed curves; inactive = no such curve, though single readings can be large; an effect the other way counts as inactive or inconclusive.

Tests used:
[1] = qHTS assay to identify small molecule antagonists of the glucocorticoid receptor (GR) signaling pathway - cell viability counter screen (AID 720693); also: nearly all actives have a fitted effect of over 55% in size; also: potency is read from the fitted curve at half-maximal effect
[2] = qHTS assay for identifying genotoxic compounds that show differential cytotoxicity against isogenic chicken DT40 cell lines with known DNA damage response pathways - Rev3 mutant cell line (AID 743014); also: nearly all actives have a fitted effect of over 55% in size; also: potency is read from the fitted curve at half-maximal effect
[3] = qHTS assay for identifying genotoxic compounds that show differential cytotoxicity against isogenic chicken DT40 cell lines with known DNA damage response pathways - Rad54/Ku70 mutant cell line (AID 743015); also: nearly all actives have a fitted effect of over 60% in size; also: potency is read from the fitted curve at half-maximal effect
[4] = target: Androgen receptor (Homo sapiens) (UniProt P10275); experiment: qHTS assay to identify small molecule agonists of the androgen receptor (AR) signaling pathway using the MDA cell line (AID 743040; also: nearly all actives have a fitted effect of over 20% in size)
Chain of Androgen receptor (Homo sapiens) (P10275 whole entry, looked up): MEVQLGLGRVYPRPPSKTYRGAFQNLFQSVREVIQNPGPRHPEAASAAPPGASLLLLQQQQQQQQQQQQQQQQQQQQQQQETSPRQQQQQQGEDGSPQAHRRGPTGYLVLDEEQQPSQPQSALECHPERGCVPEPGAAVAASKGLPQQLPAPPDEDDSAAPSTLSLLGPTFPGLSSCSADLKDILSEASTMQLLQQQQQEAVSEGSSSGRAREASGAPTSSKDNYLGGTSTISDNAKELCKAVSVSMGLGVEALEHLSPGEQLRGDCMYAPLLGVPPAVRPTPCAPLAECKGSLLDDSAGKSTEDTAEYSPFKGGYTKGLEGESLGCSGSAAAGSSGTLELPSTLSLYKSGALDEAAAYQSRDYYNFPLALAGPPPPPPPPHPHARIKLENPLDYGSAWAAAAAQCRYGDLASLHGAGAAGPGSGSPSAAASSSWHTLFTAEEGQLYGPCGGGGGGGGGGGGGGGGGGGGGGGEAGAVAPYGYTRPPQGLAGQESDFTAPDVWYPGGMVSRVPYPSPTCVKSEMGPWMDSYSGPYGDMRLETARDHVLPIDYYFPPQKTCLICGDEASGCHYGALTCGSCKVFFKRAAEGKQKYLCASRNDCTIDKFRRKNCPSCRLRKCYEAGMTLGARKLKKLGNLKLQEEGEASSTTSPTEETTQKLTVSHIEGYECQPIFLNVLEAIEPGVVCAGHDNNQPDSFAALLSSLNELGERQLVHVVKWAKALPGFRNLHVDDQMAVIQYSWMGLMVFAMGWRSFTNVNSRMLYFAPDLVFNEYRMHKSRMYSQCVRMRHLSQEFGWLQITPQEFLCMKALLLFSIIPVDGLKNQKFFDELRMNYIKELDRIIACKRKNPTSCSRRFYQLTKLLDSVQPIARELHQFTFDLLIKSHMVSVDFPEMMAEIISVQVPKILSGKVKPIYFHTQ
Method in brief: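 Luciferase read-out, ONE-Glo, 30 min RT. Cells: MDA-kb2 AR-luc, MMTV promoter with AR and GR response elements. Compound exposure 16 h, 37C, 0% CO2, after 5 h pre-incubation. qHTS agonist mode.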

[5] = qHTS assay to identify small molecule antagonists of the androgen receptor (AR) signaling pathway using the MDA cell line - cell viability counter screen (AID 743041; also: nearly all actives have a fitted effect of over 45% in size; also: potency is read from the fitted curve at half-maximal effect)
Method in brief: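 Cytotoxicity counter screen: MDA-kb2 AR-luc cells, compound + R1881, 16 h, 37C, 0% CO2; CellTiter-Fluor added at 15.5 h, fluorescence read after 30 min.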

[6] = target: Androgen receptor (Homo sapiens) (UniProt P10275); experiment: qHTS assay to identify small molecule antagonists of the androgen receptor (AR) signaling pathway using the MDA cell line (AID 743042; also: nearly all actives have a fitted effect of over 55% in size; also: potency is read from the fitted curve at half-maximal effect)
Method in brief: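 MDA-kb2 breast carcinoma cells carrying MMTV-luciferase (AR/GR responsive) were co-treated with compounds and the agonist R1881 for 16 h at 37C. Inhibition read as ONE-Glo luminescence; CellTiter-Fluor fluorescence measured in parallel for cytotoxicity.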

[7] = qHTS assay to identify small molecule antagonists of the androgen receptor (AR) signaling pathway - cell viability counter screen (AID 743033; also: nearly all actives have a fitted effect of over 45% in size; also: potency is read from the fitted curve at half-maximal effect)
[8] = target: Androgen receptor (Homo sapiens) (UniProt P10275); experiment: qHTS assay to identify small molecule antagonists of the androgen receptor (AR) signaling pathway (AID 743035; active = well fitted inhibition curve with a large enough effect in the signal ratio in the repeat runs, not every such curve was filed as active; the % refers to the signal ratio)
Method in brief: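 R1881 agonist challenge of a HEK293 UAS-beta-lactamase AR reporter line in the presence of compound (16 h, 37C); signal taken as FRET fluorescence after 2 h with LiveBLAzer B/G substrate at room temperature.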

[9] = qHTS assay for identifying genotoxic compounds that show differential cytotoxicity against isogenic chicken DT40 cell lines with known DNA damage response pathways - wild type cell line (AID 743012); also: nearly all actives have a fitted effect of over 60% in size
Method in brief: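 Endpoint: CellTiter-Glo luminescence, 30 min RT. Cells: wild type DT40, 300/well. Exposure: compounds in DMSO, 40 h, 37 C/5% CO2, after ~0.5 h pre-incubation.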

SMILES | Potency [1] | Potency [2] | Potency [3] | Potency [4] | Potency [5] | Potency [6] | Potency [7] | Potency [8] | Potency [9]
CN(C)c1ccc(N=NS(=O)(=O)O)cc1 | inactive | 26.1 µM (active) | 22 µM (active) | inactive | 14.4 µM (active) | 23.7 µM (active) | – | – | –
NC(=O)C(=O)N/N=C/c1ccc([N+](=O)[O-])o1 | inactive | 11.9 µM (active) | 16.8 µM (active) | inactive | inactive | – | inactive | – | –
Cc1cc(Nc2ccc(O)cc2)ccc1N | inactive | 13.6 µM (active) | 13.6 µM (active) | – | – | – | – | – | –
Clc1ccc(C(c2ccccc2Cl)C(Cl)Cl)cc1 (stereo not drawn) | inactive | 29.8 µM (active) and 48.6 µM (active) | 26.6 µM (active) and 43.3 µM (active) | – | inactive | – | – | – | –
O=C1OC(OC(=O)c2cccnc2Nc2cccc(C(F)(F)F)c2)c2ccccc21 (stereo not drawn) | inactive | inactive | inactive | inactive | inactive | inactive | – | inactive | –
S=C(SSSSSSC(=S)N1CCCCC1)N1CCCCC1 | inactive | 0.425 µM (active) | 0.674 µM (active) | – | 1.51 µM (active) | – | 0.68 µM (active) | – | –
Cc1oc(-c2ccccc2)nc1CCOc1ccc(C[C@H](Nc2ccccc2C(=O)c2ccccc2)C(=O)O)cc1 | 38.9 µM (active) | 61.1 µM (active) | 54.5 µM (active) | inactive | 61.1 µM (active) | – | inactive | – | –
CC(C)c1cccc(C(C)C)c1N1C(=O)c2ccc(O)cc2C1=O | 43.6 µM (active) | 7.7 µM (active) | 8.63 µM (active) | – | inactive | – | – | – | –
c1cc2c3c(c1)ccc1cccc(c13)C2 | inactive | – | – | – | inactive | – | – | – | inactive
Oc1c(Br)cc(Br)c2cccnc12 | inactive | 11.9 µM (active) | 13.3 µM (active) | – | inactive | – | – | – | –
